This is a sample that favours compounds with a hit; in the whole collection about 11% have one here.
JMJD2A Tudor inh = inhibitors of human JMJD2A Tudor domain; O75164; AlphaScreen JMJD2A-Tudor / H3K4me3 peptide binding; Potency, µM (highest dose often 114 µM), usual class: inhibitors; actives 4.4% (n = 390,000); also: nearly all actives have a fitted effect of over 50% in size
HP1b chromo inh = inhibitors of HP1-beta chromodomain binding to methylated histone tails | AlphaScreen HP1-beta / biotin-H3K9me3 peptide binding | Potency, µM (series often up to 114 µM), most hits filed as inhibitors | actives 0.56% (n = 390,000) | AID 540317; also: nearly all actives have a fitted effect of over 70% in size
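HP1-beta protein (50 nM final) preincubated 30 min at room temperature with biotinylated H3(1-18)K9me3 peptide (50 nM) in PBS pH 7.4, 0.01% Tween-20, then compound added for 30 min. AlphaScreen streptavidin donor/nickel chelate acceptor beads (10 ug/mL final), 30 min dark, luminescence read.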
G9a block = G9a (human) methyltransferase inhibition | Potency, µM (top dose mostly 102 µM), actives largely listed as inhibitors | actives 8.8% (n = 350,000) | AID 504332 | G9a H3K9 monomethylation, AlphaScreen, 2 h; also: nearly all actives have a fitted effect of over 75% in size
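Step 1: enzyme (final 20 nM) with compound, 15 min RT. Step 2: substrate peptide 500 nM and SAM 20 uM, 2 h RT. Step 3: anti-H3K9me1 antibody and AlphaScreen beads, 10 min, then plate read.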
BAZ2B block = inhibitors of human BAZ2B bromodomain; Potency, µM (top dose mostly 114 µM), hits mostly inhibitors; actives 4.4% (n = 360,000); AID 504333; AlphaScreen BAZ2B-H3K14Ac peptide displacement; also: nearly all actives have a fitted effect of over 60% in size
Target sequence (Q9UIF8 whole entry, looked up): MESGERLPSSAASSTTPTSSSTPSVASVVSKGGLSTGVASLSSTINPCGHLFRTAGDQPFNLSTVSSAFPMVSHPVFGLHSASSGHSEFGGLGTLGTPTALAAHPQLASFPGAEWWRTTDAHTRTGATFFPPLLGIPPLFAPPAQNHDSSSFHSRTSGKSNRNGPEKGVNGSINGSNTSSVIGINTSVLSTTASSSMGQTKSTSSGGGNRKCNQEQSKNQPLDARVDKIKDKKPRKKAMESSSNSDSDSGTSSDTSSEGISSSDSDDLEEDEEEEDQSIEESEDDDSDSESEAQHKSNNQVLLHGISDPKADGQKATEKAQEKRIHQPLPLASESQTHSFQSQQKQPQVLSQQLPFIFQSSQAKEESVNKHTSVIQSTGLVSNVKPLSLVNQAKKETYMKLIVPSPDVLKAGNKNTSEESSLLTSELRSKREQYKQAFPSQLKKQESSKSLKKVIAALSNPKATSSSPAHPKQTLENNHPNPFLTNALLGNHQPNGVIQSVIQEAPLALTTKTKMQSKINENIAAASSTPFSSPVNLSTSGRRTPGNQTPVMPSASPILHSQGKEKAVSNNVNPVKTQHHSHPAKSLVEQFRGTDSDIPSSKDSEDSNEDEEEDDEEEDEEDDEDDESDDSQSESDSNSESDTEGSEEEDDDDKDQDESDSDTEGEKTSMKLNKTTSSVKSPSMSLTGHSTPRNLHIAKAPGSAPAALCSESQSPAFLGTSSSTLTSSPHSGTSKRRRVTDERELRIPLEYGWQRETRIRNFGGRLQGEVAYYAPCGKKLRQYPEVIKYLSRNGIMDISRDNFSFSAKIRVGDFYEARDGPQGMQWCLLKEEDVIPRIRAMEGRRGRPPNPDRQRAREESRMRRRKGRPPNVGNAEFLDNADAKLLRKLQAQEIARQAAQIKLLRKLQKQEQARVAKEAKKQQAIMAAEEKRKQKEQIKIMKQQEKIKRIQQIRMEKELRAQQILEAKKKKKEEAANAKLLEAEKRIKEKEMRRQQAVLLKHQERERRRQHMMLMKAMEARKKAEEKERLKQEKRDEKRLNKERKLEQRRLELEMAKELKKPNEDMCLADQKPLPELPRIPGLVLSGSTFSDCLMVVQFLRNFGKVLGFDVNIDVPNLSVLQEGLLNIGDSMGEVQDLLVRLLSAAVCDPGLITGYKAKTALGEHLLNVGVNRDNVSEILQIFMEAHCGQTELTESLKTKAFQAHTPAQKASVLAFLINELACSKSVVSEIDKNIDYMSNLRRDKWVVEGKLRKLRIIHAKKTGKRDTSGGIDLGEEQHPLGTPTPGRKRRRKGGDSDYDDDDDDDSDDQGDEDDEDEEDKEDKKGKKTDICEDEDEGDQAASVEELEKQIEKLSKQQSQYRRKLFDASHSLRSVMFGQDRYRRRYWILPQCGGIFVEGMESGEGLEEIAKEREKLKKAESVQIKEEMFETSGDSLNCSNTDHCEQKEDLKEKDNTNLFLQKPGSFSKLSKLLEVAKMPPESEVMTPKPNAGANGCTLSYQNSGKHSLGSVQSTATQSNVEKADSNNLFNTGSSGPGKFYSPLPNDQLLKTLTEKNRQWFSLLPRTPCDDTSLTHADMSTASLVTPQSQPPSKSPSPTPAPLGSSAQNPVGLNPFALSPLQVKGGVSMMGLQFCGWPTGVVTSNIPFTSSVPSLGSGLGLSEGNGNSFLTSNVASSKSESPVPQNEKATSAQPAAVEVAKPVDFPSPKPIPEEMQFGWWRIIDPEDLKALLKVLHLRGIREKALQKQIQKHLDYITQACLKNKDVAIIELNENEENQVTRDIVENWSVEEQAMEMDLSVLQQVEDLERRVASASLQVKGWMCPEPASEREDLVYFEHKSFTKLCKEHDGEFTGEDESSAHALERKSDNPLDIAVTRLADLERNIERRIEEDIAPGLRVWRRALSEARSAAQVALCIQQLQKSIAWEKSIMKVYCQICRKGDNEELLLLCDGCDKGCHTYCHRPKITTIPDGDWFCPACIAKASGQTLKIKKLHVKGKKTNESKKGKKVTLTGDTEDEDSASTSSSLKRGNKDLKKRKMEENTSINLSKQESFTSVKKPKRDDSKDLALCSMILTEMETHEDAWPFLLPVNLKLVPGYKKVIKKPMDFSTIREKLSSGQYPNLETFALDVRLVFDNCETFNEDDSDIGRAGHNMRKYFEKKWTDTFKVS
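In this displacement format the biotinylated H3(5-23) peptide acetylated at Lys14 serves as ligand at 50 nM, with BAZ2B at 50 nM in PBS pH 7.4 containing 0.01% Tween-20. Donor and acceptor beads are 10 ug/mL final.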
L3MBTL1 inh = blocks human L3MBTL1; Potency, µM (highest dose often 57.1 µM), most hits filed as inhibitors; actives 0.66% (n = 230,000); AlphaScreen L3MBTL1–H3K9me1 peptide binding; AID 485360; also: nearly all actives have a fitted effect of over 60% in size
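L3MBTL1 50 nM + b-AHA-H3(1-15)K9me1 75 nM, 30 min RT; compound added, 30 min RT; streptavidin donor/Ni-chelate acceptor beads 10 ug/mL each final, 30 min RT dark; AlphaScreen read.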
A number is an active result; [ ] = remark or other dose. Calls follow the shape of the dose curve; as a rule, active = well fitted inhibition curve with a large enough effect; inconclusive = small, poorly fitted or top-dose-only effect; inactive = no such curve, though single readings can be large or run the other way.

What do the screens show for `CCOCCCNS(=O)(=O)c1ccc(NC(=O)c2ccc([N+](=O)[O-])cc2Cl)cc1`?
JMJD2A Tudor inh: inactive; HP1b chromo inh: inactive; G9a block: inactive; BAZ2B block: inactive; L3MBTL1 inh: inactive

What do the screens show for `CCCOc1cccc(C(=O)N(Cc2sccc2C)C2CCS(=O)(=O)C2)c1` (centres undefined)?
JMJD2A Tudor inh: inactive; HP1b chromo inh: inactive; G9a block: inactive; BAZ2B block: inactive

What do the screens show for `COc1cc2c(cc1OC)CN(CC(=O)Nc1cccc(C)c1)CC2`?
JMJD2A Tudor inh: inactive; HP1b chromo inh: inactive; G9a block: inactive; BAZ2B block: inactive; L3MBTL1 inh: inactive

Results for COc1ccccc1C(C)NCC(=O)NC(=O)NCc1ccco1 (centres undefined) ?
JMJD2A Tudor inh: inconclusive; HP1b chromo inh: inactive; G9a block: inactive; BAZ2B block: 50µM; L3MBTL1 inh: inactive

What do the screens show for `Cc1ccc(S(=O)(=O)N2CCCN(Cc3nc4ccccc4c(=O)[nH]3)CC2)cc1`?
JMJD2A Tudor inh: inconclusive; HP1b chromo inh: inactive; G9a block: 25µM; BAZ2B block: inactive; L3MBTL1 inh: inactive

What do the screens show for `COc1ccc(OC)c(NC(=O)/C=C/c2ccc(S(=O)(=O)N3CCOCC3)cc2)c1`?
JMJD2A Tudor inh: inactive; HP1b chromo inh: inactive; G9a block: 50.1µM; BAZ2B block: inactive; L3MBTL1 inh: inactive

What do the screens show for `CCOC(=O)N1CCN(C(=O)c2ccc3c(=O)n4c(nc3c2)CCCCC4)CC1`?
JMJD2A Tudor inh: inactive; HP1b chromo inh: inactive; G9a block: inactive; BAZ2B block: inactive; L3MBTL1 inh: inactive

Results for COc1ccc(OC)c(CCNC(=O)Cn2sc3nc(C)cc(C)c3c2=O)c1 ?
G9a block: 1µM; BAZ2B block: 50µM

What do the screens show for `CSc1nc2ccc(NC(=O)C3=NN(c4ccccc4)C(=O)CC3)cc2s1`?
JMJD2A Tudor inh: inconclusive; HP1b chromo inh: inactive; G9a block: 44.7µM; BAZ2B block: inactive; L3MBTL1 inh: inconclusive

How did COc1ccc(-c2noc(CCC(=O)NCc3ccc(OC)cc3OC)n2)cc1 do in these assays?
JMJD2A Tudor inh: inactive; HP1b chromo inh: inactive; G9a block: inactive; BAZ2B block: inactive

What do the screens show for `CC(C)(C)C(=O)Nc1ccc(C(=O)Nc2cccc(Oc3ccc(C(=O)O)c(C(=O)O)c3)c2)cc1`?
JMJD2A Tudor inh: inactive; HP1b chromo inh: inactive; G9a block: 45µM; BAZ2B block: inactive; L3MBTL1 inh: inactive

How did S=c1[nH]nc(-c2ccco2)n1/N=C/c1cccc(Cl)c1 do in these assays?
JMJD2A Tudor inh: 79µM; HP1b chromo inh: inactive; G9a block: 0.71µM; BAZ2B block: inactive; L3MBTL1 inh: inactive

Results for COc1cc2c(cc1OC)CN(CC(=O)Nc1ccccc1C(=O)NCc1ccccc1)CC2 ?
JMJD2A Tudor inh: inactive; HP1b chromo inh: inactive; G9a block: inactive; BAZ2B block: inconclusive

How did CC(C)(C)OC(=O)N1CCN(c2nc(-c3cccs3)nc3ccccc23)CC1 do in these assays?
JMJD2A Tudor inh: inactive; HP1b chromo inh: inactive

What do the screens show for `CCOc1ccc(NC(=O)N(CCN2CCOCC2)Cc2ccc3c(c2)CCCN3CC)cc1`?
JMJD2A Tudor inh: 56µM; HP1b chromo inh: inconclusive; G9a block: inactive[0.501 µM]; BAZ2B block: 45µM; L3MBTL1 inh: inactive

How did N#C/C(=C\c1ccc(Cl)cc1Cl)c1nc(-c2cccc(Cl)c2)cs1 do in these assays?
JMJD2A Tudor inh: inactive; HP1b chromo inh: inactive; G9a block: inactive; BAZ2B block: inactive

Results for O=C1/C(=C\c2ccc(O)c(O)c2)N=C2CCCCCN12 ?
JMJD2A Tudor inh: 3.16µM; HP1b chromo inh: inactive; G9a block: 28.2µM; BAZ2B block: inconclusive; L3MBTL1 inh: inconclusive

How did CCC1CCCCN1C(=O)COC(=O)c1cc(Br)ccc1Cl (centres undefined) do in these assays?
JMJD2A Tudor inh: inactive; HP1b chromo inh: inactive; G9a block: inactive; BAZ2B block: inactive

What do the screens show for `Cc1ccccc1Nc1sc(C(=O)Nc2cccc(Cl)c2)c(N)c1C(N)=O`?
JMJD2A Tudor inh: inactive; HP1b chromo inh: inactive; G9a block: 79.4µM; BAZ2B block: inconclusive; L3MBTL1 inh: inactive

Results for Cn1cnc(C(=O)NCc2ccccc2)c1C(=O)NCc1ccccc1 ?
JMJD2A Tudor inh: inactive; HP1b chromo inh: inactive; L3MBTL1 inh: inactive

How did O=C(COc1ccccc1)N1N=C(c2cccnc2)CC1(O)C(F)(F)F (centres undefined) do in these assays?
JMJD2A Tudor inh: inactive; HP1b chromo inh: inactive; G9a block: 50.1µM; BAZ2B block: inactive; L3MBTL1 inh: inactive

What do the screens show for `CC(C(=O)Nc1ccccc1C(=O)N1CCOCC1)N(c1ccccc1)S(C)(=O)=O` (centres undefined)?
JMJD2A Tudor inh: 39.8µM; HP1b chromo inh: inconclusive; G9a block: inactive; BAZ2B block: inactive; L3MBTL1 inh: inactive

How did CCCCCCCCCCCCCCCCCCNc1ccn(C2OC(COP(=O)(O)OCC3OC(n4cc(F)c(=O)[nH]c4=O)CC3O)C(O)C2O)c(=O)n1 (centres undefined) do in these assays?
JMJD2A Tudor inh: 56µM; HP1b chromo inh: inactive

What do the screens show for `COc1cccc(C(=O)N2CCN(Cc3ccccc3C(F)(F)F)CC2)c1`?
JMJD2A Tudor inh: inactive[11.4 µM]; HP1b chromo inh: inconclusive; G9a block: 3.5µM; BAZ2B block: 28µM; L3MBTL1 inh: inactive

How did NC(=S)N/N=C1\CC(n2nnn(-c3cccc(Cl)c3)c2=S)C2COC1O2 (centres undefined) do in these assays?
JMJD2A Tudor inh: inconclusive; HP1b chromo inh: inactive; G9a block: 40µM; BAZ2B block: inconclusive

What do the screens show for `CCCS(=O)(=O)c1ncc(Cl)c(C(=O)N2CCN(c3ccc(OC)cc3)CC2)n1`?
JMJD2A Tudor inh: inactive; HP1b chromo inh: inactive; G9a block: 11.2µM; BAZ2B block: inactive

What do the screens show for `COc1cccc(OCc2nc3ccccc3n2CCOc2ccc(C)cc2)c1`?
JMJD2A Tudor inh: inactive; HP1b chromo inh: inactive; G9a block: inactive; BAZ2B block: inactive

How did Cc1ccc(C(=O)c2c(N)c(C(=O)Nc3cccc(C(F)(F)F)c3)c3ccccn23)cc1 do in these assays?
JMJD2A Tudor inh: inactive; HP1b chromo inh: inactive; G9a block: inactive; BAZ2B block: inactive

Results for CCOc1ccccc1NC(=S)/C(=C(\[O-])c1ccc2c(c1)OCCO2)[n+]1ccc(CC)cc1 ?
JMJD2A Tudor inh: inactive; HP1b chromo inh: inconclusive; G9a block: 8.9µM; BAZ2B block: inconclusive

Results for Cc1ccc(CCNC(=O)CCN2N=C(c3ccc(C)cc3)CCC2=O)cc1 ?
JMJD2A Tudor inh: inactive; HP1b chromo inh: inactive; G9a block: inactive; BAZ2B block: inactive
